Most compounds without a hit are left out; they make up all but 3.9% or so of the library.
TROY signal inh = inhibitors of TROY-driven NF-kB signaling, primary screen, Q293 LMP1-TROYcd cells, NF-kB luciferase, uHTS; Q293 LMP1-TROYcd NF-kB luciferase reporter, 4 h; inhibition, % at 10 µM; hit rate 0.98% among 360,000; AID 1347056, 2019;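 active means compounds whose plate-normalised and pattern-corrected inhibition of the luciferase reporter signal at the single screening dose is 50% or more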
Peg3 promoter = Peg3 promoter-driven luciferase inhibitors, primary screen, cell-based, HeLa, luciferase luminescence; inhibition, % at 20 µM; hit rate 1.7% among 360,000; HeLa PEG-Prom luciferase reporter, overnight;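 active means inhibition of at least 50% at 20 µM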
CF NFkB block = inhibitors of PAF-induced NF-kB signaling, primary screen, cell-based, GFP fluorescence, uHTS; KKLEB NF-kB-GFP reporter, GFP fluorescence overnight; inhibition, % at 5 µM; hit rate 0.86% among 360,000;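 active means at least 50% inhibition at 5 µM, scaled per plate between neutral and stimulator controls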;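 further: PAF is a Pseudomonas aeruginosa culture filtrate used as stimulus; plate controls were PAF-stimulated DMSO wells for no effect and unstimulated DMSO wells for full effect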
TWEAK Fn14 block = inhibitors of TWEAK-Fn14 signaling, primary screen, luciferase reporter cells, uHTS. TWEAK-stimulated Fn14 reporter cells, luciferase luminescence, 8 h. inhibition, % at 10 µM. hit rate 2% among 360,000. AID 1159606, 2016; in the data active means inhibition above about 50%
HIF-2a block = HIF-2a reporter inhibitors, primary screen, luminescence, 786-0 RCC cells | hit rate 0.72% among 360,000 | inhibition, % at 18.8 µM | 786-0 RCC cells HIF-2a reporter, luciferase luminescence, overnight;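 active means inhibition of the luminescence signal of 40% or more relative to plate controls, in a single-dose primary screen at 18.75 µM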
KKLEB tox = cytotoxicity in KKLEB CF airway cells, primary screen, cytotoxicity control for CF NF-kB inhibitor project, cell-based, uHTS, fluorescence assay plates. KKLEB CF airway cells viability, ATPlite luminescence, overnight; stronger effect = lower value; cells stimulated with P. aeruginosa culture filtrate. hit rate 0.36% among 360,000. activity change (cytotoxicity), % at 5 µM;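 active means corrected activity change at or below -50% at 5 µM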
Active calls of the source: *.

SMILES	TROY signal inh	Peg3 promoter	CF NFkB block	TWEAK Fn14 block	HIF-2a block	KKLEB tox
CC(C)c1[nH]nc2c1C(c1cccnc1)C(C#N)=C(N)O2 (configuration not stated)	13	6	13	60*	-1	-18
CC(=O)c1ccc(NS(=O)(=O)Cc2ccccc2)cc1	8	-2	0	6	-7	-4
Cc1cc(-c2csc(NC(=O)c3ccc(S(=O)(=O)N(C)C)cc3)n2)c(C)n1-c1ccccc1	-10	37	-5	17	23	8
COc1ccc(/C=N/Nc2ccccn2)c(OC)c1OC	-14	-219	-13	-42	-253	-1
CCOC(=O)COc1ccccc1/C=N/O	-1	-103	1	6	16	-4
COc1ccc(-c2oc3ccc(N4CCOCC4)cc3c2C#CCO)cc1	54*	83*	-18	97*	-18	4
CN1CCN(C(c2ccc(Cl)cc2)c2cc(Cl)c3cccnc3c2O)CC1 (configuration not stated)	-4	65*	38	28	50*	-42
Cc1nc(C)c(-c2csc(Nc3ccccn3)n2)s1	-4	-161	8	55*	-224	6
Cc1nn(-c2ccccc2)c(N2CCCC2)c1/C=N/NC(=O)c1cc(-c2cccs2)nc2ccccc12	13	36	22	36	21	-14
COc1cccc(Nc2nc(C(N)Cc3ccc(C(F)(F)F)cc3)cs2)n1 (configuration not stated)	-16	100*	5	-28	13	-12
CCCOc1ccccc1C1CC(=O)Nc2cc3c(cc21)OCCO3 (configuration not stated)	48	7	33	55*	31	1
O=c1c(O)c(-c2ccc(O)c(O)c2)oc2cc(O)cc(O)c12	32	-35	26	68*	-33	1
Cc1nc2ccc(NC(=O)c3ccco3)cc2s1	-57	-186	4	-14	-227	8
COc1ccc(C(=O)NNC(=O)Cc2nc3nc(C)cc(C)n3n2)cc1	-16	1	6	-11	-4	12
O=C(Nc1cccc(C(F)(F)F)c1)C1CCCN(S(=O)(=O)c2cnc[nH]2)C1 (configuration not stated)	-1	23	5	-9	14	-1
O=C(CN1C(=O)CSC1=O)Nc1ccc(F)c(F)c1F	0	10	6	17	4	2
N/C(=N\OC(=O)c1cccc(Br)c1)c1ccccn1	66*	-54	-7	86*	24	-13
COc1cc(C(=O)OC(C)c2ccc(F)cc2)ccc1OCC(=O)N1CCOCC1 (configuration not stated)	-2	11	10	-10	6	-12
Cc1noc(C)c1C(=O)NCCc1ccccc1	-27	-4	6	-5	-24	6
Cc1ccc(-c2cc(C(=O)Nc3ccc(S(=O)(=O)N4CC(C)OC(C)C4)cc3)[nH]n2)c(O)c1 (configuration not stated)	20	43	13	-2	21	-8
CCOc1cc(CNC(C)(C)CO)cc(Br)c1OCc1ccc(Cl)cc1Cl	-31	58*	21	-34	-25	-14
O=C(/C=C/c1ccc2c(c1)OCO2)Nc1nc(-c2ccccc2)cs1	62*	-71	-27	88*	-128	10
COC(=O)c1ccsc1NC(=O)CCS(=O)(=O)c1ccc(Cl)cc1	30	21	-12	5	3	8
O=C(CN1C(=O)c2ccccc2S1(=O)=O)NC1CCCC1	-33	2	10	1	-20	-11
O=C(Nc1ccc(-c2nc3cc(Cl)ccc3o2)cc1)C1CCCO1 (configuration not stated)	10	-330	-5	50*	-199	-4
SMILES	TROY signal inh	Peg3 promoter	CF NFkB block	TWEAK Fn14 block	HIF-2a block	KKLEB tox
Cc1ccc2[nH]c3c(c2c1)CN(C(=O)CN1c2ccc(F)cc2CCC1C)CC3 (configuration not stated)	11	22	18	23	8	-6
CCC(=O)c1ccc2c(c1)OCCO2	-8	-1	25	5	-18	1
CCN(CC)CCCN(C(=O)c1ccco1)c1nc(-c2ccc(C)cc2)cs1	-22	57*	21	2	10	-15
COc1ccc(NC(=S)Nc2cccc([N+](=O)[O-])c2)cc1	-62	-48	-14	-21	-77	12
CC(NC(=O)c1ccc(F)cc1)c1ccc2c(c1)CCCC2 (configuration not stated)	53*	-73	-5	20	-56	0
COc1ccc(Cl)cc1NC(=O)CN(C)C(=O)c1n[nH]c2ccccc12	5	36	13	12	28	-7
O=c1ccc(-c2nc3ccccc3n2Cc2ccc(Cl)cc2)c[nH]1	5	16	-15	-6	1	-20
Cc1ccccc1Nc1nc(N)nc(COC(=O)c2ccccc2)n1	-56	-252	10	-51	-142	-5
CC(O)(c1ccc(F)c(F)c1)c1nc(-c2cnc3ccccc3c2)cs1 (configuration not stated)	30	-25	31	55*	-24	-20
CCOC(=O)C(=O)Cc1nc2ccccc2s1	-17	-10	-2	-14	-37	4
CCOC(=O)c1c(-c2ccc(-c3ccccc3)cc2)csc1NC(=O)CNCCN(C)C	-20	103*	17	-73	19	-8
O=C(CN1C2CCCC1CC(NC(=O)c1ccccc1)C2)Nc1ccccc1C(F)(F)F (configuration not stated)	51*	18	-5	39	-7	-9
COc1ccc(CCC(=O)NNC(=O)c2ccc(F)cc2)cc1	-1	16	-4	53*	10	-3
N#Cc1ccc(N/N=C/c2cn(-c3ccccc3)nc2-c2ccccc2)c([N+](=O)[O-])c1	-8	29	26	-31	17	-15
COc1ccc(-c2cc(=Nc3ccc(C(=O)O)cc3)c3cc(C)ccc3o2)cc1	-17	-357	-32	72*	-218	-16
CCn1c(-c2ccccc2)c(C(=O)CCl)c2ccccc21	34	46	106*	39	34	-102*
O=C(CN1C(=O)/C(=C2\SC(=S)N(C3CCS(=O)(=O)C3)C2=O)c2ccccc21)Nc1ccc(F)cc1 (configuration not stated)	-9	26	26	78*	15	-10
